The text below walks through data of PubChem BioAssay AID492949 (National Center for Advancing Translational Sciences (NCATS), 2010).

Records with an inconclusive call do not appear. Values without a mark were called inactive. Activity calls are given as the source filed them. Calls follow the shape of the dose curve; as a rule, active = well fitted activation curve with a large enough effect; inconclusive = small, poorly fitted or top-dose-only effect; inactive = no such curve, though single readings can be large or run the other way.
Potency is read from the fitted curve at half-maximal effect.

Relaxin receptor 1 (Homo sapiens), sequence (Q9HBX9 whole entry, looked up): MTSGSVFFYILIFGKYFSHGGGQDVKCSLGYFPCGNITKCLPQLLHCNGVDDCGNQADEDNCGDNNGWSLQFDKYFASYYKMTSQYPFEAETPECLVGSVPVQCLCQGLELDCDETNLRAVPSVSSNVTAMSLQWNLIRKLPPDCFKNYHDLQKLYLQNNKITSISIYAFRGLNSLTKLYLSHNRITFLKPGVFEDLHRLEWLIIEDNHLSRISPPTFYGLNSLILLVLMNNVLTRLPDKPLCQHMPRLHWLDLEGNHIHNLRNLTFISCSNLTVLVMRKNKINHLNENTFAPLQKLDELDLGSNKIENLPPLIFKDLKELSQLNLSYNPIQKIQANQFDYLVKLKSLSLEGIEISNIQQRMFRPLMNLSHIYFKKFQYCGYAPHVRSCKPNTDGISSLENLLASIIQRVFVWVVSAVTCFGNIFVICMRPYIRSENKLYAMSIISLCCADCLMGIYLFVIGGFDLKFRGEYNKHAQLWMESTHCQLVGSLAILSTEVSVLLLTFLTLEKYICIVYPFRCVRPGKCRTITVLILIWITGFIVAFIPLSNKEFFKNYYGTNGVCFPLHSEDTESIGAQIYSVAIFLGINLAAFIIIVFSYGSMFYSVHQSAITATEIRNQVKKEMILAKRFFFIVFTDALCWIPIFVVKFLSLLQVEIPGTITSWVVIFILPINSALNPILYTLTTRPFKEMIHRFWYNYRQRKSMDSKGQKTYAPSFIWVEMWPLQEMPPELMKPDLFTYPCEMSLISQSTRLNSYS

This assay concerns the target Relaxin receptor 1 (Homo sapiens) (UniProt Q9HBX9). As to the kind of experiment: qHTS Assay for Agonists of the Relaxin Receptor RXFP1: THP1 Hit Validation. Also: nearly all actives have a fitted effect of over 60% in size.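 As to activation: 0% = buffer alone basal and 100% = 29 nM porcine relaxin.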 The following applies: THP1-RXFP1 cells, cAMP TR-FRET, 30 min; series mostly up to 115 µM; activation: at the top concentration. The gist of the method: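 TR-FRET cAMP readout (signal falls as cAMP rises) in lysed RXFP1-transfected THP1 cells after 30 min compound treatment, 37C, PDE4 inhibitor present. EC50 from Hill equation, 0-100% set by buffer and 29 nM porcine relaxin.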
On the technique in general: In qHTS, concentration-response curves come from the screen itself.
On to `COc1ccc(Nc2ncc(C#N)c(N)n2)c(OC)c1`, for which the “activation” value was -8.23%.

For `COc1ccc(C(C)=O)cc1Cn1cnc2c(cnn2C)c1=O`, the Potency was 13.8 µM (active).

As to `O=C(O)CCNc1ccc(NCCC(=O)O)c2c1C(=O)c1ccccc1C2=O`, the “activation” value was -29.2%. Consider `CCc1nnc(NC(=O)CSc2nc(C)nc3c2c(=O)n(C)c(=O)n3C)s1`, for which the Potency is 10.9 µM (active).

Consider `CCOc1ccc2cc(C#N)c(SCC(=O)NC(C)CC)nc2c1` (stereo unspecified), for which the Potency is 6.9 µM (active). For `S=c1nc[nH]c2c1[nH]c1ccc(Cl)cc12`, the Potency is 1.55 µM (active).
